# Results: ChEMBL document CHEMBL2218924, “A broad activity screen in support of a chemogenomic map for kinase signalling research and drug discovery” (Biochem J, 2013)
# What was measured:
# [1] = biological target: T1, cGMP-dependent protein kinase 1 (Homo sapiens) (UniProt Q13976); settings: at 1 µM
# T1 sequence (whole entry): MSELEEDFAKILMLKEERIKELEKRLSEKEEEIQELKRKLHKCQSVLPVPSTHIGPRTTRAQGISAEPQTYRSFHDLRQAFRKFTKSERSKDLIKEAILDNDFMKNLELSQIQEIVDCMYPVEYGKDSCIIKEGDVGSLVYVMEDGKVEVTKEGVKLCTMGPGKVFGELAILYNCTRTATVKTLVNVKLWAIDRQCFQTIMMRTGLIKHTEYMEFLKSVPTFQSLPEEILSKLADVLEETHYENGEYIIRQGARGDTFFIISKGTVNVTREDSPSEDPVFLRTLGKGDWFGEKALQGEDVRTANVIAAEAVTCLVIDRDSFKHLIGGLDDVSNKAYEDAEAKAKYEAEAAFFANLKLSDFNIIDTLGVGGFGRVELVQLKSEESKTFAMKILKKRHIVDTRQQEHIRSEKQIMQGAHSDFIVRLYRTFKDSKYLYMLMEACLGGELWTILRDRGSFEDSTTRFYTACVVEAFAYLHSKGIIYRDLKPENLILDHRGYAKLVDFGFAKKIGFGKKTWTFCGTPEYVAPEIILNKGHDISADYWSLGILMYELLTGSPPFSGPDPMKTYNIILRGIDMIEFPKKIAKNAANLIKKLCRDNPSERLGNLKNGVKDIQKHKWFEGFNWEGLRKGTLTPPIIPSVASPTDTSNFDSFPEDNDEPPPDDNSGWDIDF
# [2] = biological target: T1, cGMP-dependent protein kinase 1 (Homo sapiens); settings: at 10 µM
# [3] = biological target: T1, cGMP-dependent protein kinase 1 (Homo sapiens); settings: at 1 µM; remark: listed apart in the source
# [4] = biological target: T1, cGMP-dependent protein kinase 1 (Homo sapiens); settings: at 10 µM; remark: listed apart in the source
# [5] = biological target: T2, MAP kinase-activated protein kinase 5 (Homo sapiens) (UniProt Q8IW41); settings: at 1 µM
# T2 sequence (whole entry): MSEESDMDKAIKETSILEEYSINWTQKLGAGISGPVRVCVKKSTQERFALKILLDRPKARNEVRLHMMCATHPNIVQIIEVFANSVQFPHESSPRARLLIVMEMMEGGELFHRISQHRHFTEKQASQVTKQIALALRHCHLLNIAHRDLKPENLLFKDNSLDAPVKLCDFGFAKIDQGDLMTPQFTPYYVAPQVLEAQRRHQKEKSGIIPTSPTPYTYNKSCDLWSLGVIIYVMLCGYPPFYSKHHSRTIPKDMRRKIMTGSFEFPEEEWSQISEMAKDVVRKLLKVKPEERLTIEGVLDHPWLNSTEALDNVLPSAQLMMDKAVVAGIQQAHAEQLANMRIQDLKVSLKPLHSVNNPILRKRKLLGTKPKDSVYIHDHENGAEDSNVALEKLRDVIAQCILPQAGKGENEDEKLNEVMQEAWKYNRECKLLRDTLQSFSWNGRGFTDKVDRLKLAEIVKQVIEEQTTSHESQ
# [6] = biological target: T2, MAP kinase-activated protein kinase 5 (Homo sapiens); settings: at 10 µM
# [7] = biological target: Serine/threonine-protein kinase N2 (Homo sapiens) (UniProt Q16513); settings: at 1 µM
# Serine/threonine-protein kinase N2 (Homo sapiens), sequence (Q16513 whole entry, looked up): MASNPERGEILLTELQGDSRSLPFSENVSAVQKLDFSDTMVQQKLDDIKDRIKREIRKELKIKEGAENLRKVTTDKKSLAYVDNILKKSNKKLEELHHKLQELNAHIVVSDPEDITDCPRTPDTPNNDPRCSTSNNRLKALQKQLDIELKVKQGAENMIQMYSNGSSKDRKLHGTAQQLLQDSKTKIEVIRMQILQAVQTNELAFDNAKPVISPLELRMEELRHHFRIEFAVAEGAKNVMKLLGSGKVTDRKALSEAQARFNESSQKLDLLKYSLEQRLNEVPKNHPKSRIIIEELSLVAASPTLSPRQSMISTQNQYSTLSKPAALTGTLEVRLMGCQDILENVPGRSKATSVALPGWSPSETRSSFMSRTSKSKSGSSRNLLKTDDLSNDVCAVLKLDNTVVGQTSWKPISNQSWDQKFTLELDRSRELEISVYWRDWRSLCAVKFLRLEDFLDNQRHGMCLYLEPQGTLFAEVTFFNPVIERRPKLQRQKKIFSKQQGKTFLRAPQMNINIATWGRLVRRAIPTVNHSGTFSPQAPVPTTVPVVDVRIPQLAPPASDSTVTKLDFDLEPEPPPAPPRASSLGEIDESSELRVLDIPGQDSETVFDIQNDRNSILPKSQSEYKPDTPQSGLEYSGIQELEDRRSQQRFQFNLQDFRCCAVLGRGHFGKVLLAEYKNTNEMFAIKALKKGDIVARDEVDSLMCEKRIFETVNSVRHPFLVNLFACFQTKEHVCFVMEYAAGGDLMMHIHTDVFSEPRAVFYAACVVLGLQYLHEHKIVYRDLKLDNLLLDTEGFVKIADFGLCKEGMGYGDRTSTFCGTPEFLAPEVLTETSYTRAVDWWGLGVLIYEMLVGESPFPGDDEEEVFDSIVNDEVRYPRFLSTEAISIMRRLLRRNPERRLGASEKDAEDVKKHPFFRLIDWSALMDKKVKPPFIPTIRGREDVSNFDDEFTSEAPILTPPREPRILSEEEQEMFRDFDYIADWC
# [8] = biological target: Serine/threonine-protein kinase N2 (Homo sapiens) (UniProt Q16513); settings: at 10 µM
# [9] = biological target: Tyrosine-protein kinase FRK (Homo sapiens) (UniProt P42685); settings: at 1 µM
# Tyrosine-protein kinase FRK (Homo sapiens), sequence (P42685 whole entry, canonical isoform): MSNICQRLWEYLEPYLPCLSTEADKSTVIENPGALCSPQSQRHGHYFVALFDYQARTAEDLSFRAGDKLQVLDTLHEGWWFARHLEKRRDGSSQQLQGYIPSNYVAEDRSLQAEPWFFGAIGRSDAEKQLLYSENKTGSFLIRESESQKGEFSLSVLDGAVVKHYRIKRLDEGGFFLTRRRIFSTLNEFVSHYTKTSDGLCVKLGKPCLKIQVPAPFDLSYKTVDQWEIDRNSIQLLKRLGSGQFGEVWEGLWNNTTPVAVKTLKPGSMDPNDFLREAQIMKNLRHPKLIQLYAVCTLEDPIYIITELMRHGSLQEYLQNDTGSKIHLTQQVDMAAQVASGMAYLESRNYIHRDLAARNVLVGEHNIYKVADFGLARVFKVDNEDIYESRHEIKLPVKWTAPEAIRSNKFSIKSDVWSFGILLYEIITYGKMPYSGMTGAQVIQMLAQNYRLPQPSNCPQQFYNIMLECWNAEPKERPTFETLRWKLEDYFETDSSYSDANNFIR
# [10] = biological target: Tyrosine-protein kinase FRK (Homo sapiens) (UniProt P42685); settings: at 10 µM
# [11] = biological target: T3, Phosphorylase b kinase gamma catalytic chain, liver/testis isoform (Homo sapiens) (UniProt P15735); settings: at 1 µM
# T3 sequence (whole entry): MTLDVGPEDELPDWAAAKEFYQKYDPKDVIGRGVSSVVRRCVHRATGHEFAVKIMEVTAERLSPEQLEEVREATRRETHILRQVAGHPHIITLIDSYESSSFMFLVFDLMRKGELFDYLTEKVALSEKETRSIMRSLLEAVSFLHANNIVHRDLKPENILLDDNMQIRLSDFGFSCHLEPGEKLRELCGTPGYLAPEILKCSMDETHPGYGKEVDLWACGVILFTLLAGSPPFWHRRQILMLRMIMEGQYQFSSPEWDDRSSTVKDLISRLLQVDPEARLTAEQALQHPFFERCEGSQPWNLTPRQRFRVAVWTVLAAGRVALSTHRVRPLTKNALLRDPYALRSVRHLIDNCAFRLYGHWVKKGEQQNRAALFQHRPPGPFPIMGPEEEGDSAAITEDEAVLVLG
# [12] = biological target: T3, Phosphorylase b kinase gamma catalytic chain, liver/testis isoform (Homo sapiens); settings: at 10 µM
# [13] = biological target: Serine/threonine-protein kinase pim-1 (Homo sapiens) (UniProt P11309); settings: at 1 µM
# Serine/threonine-protein kinase pim-1 (Homo sapiens), sequence (P11309 whole entry, looked up): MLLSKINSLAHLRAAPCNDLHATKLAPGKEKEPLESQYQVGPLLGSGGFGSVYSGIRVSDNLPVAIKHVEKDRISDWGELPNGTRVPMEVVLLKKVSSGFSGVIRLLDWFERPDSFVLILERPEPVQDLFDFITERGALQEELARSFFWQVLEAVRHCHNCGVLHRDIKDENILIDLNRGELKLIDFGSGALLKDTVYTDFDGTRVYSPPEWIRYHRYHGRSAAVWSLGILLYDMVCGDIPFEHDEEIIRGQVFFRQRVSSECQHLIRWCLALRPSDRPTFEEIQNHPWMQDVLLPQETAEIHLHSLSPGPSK
# [14] = biological target: Serine/threonine-protein kinase pim-1 (Homo sapiens) (UniProt P11309); settings: at 10 µM
# [15] = biological target: Serine/threonine-protein kinase pim-2 (Homo sapiens) (UniProt Q9P1W9); settings: at 1 µM
# Serine/threonine-protein kinase pim-2 (Homo sapiens), sequence (Q9P1W9 whole entry, looked up): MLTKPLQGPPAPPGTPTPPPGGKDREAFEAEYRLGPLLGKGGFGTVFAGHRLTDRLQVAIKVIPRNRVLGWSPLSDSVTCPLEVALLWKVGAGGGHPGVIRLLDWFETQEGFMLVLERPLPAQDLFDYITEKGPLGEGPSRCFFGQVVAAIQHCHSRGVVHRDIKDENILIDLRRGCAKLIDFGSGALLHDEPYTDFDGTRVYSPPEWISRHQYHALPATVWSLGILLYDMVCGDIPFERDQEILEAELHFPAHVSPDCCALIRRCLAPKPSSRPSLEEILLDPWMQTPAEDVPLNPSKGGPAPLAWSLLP
# [16] = biological target: Serine/threonine-protein kinase pim-2 (Homo sapiens) (UniProt Q9P1W9); settings: at 10 µM
# [17] = biological target: Serine/threonine-protein kinase pim-3 (Homo sapiens) (UniProt Q86V86); settings: at 1 µM
# [18] = biological target: Serine/threonine-protein kinase pim-3 (Homo sapiens) (UniProt Q86V86); settings: at 10 µM
# [19] = biological target: Serine/threonine-protein kinase PLK1 (Homo sapiens) (UniProt P53350); settings: at 1 µM
# Serine/threonine-protein kinase PLK1 (Homo sapiens), sequence (P53350 whole entry): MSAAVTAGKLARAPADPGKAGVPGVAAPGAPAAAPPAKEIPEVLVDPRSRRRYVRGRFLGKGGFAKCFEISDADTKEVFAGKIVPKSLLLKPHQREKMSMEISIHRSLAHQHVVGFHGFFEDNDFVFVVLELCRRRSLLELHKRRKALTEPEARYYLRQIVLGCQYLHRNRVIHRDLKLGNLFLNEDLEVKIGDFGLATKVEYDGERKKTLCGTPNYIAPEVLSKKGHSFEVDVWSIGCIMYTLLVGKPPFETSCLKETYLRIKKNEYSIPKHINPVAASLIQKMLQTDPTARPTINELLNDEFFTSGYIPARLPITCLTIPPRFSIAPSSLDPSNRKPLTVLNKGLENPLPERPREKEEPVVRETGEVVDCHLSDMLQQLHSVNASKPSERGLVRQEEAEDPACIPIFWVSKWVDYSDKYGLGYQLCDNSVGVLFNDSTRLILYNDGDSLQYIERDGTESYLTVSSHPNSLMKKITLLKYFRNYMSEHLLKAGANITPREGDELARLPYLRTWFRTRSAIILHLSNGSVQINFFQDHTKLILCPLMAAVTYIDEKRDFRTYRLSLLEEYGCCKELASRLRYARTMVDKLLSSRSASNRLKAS
# [20] = biological target: Serine/threonine-protein kinase PLK1 (Homo sapiens) (UniProt P53350); settings: at 10 µM
SMILES,residual activity [1] [%],residual activity [2] [%],residual activity [3] [%],residual activity [4] [%],residual activity [5] [%],residual activity [6] [%],residual activity [7] [%],residual activity [8] [%],residual activity [9] [%],residual activity [10] [%],residual activity [11] [%],residual activity [12] [%],residual activity [13] [%],residual activity [14] [%],residual activity [15] [%],residual activity [16] [%],residual activity [17] [%],residual activity [18] [%],residual activity [19] [%],residual activity [20] [%]
COc1ccc(C(=O)Nc2sc3c(c2C(N)=O)CCCC3)cc1OC,104,88,79,90,59,76,88,114,91,80,78,84,80,97,87,114,92,97,94,75
O=C(Nc1cccc(Nc2nccc(Nc3cccc(C(F)(F)F)c3)n2)c1)C1CC1,100,101,90,66,128,65,106,96,53,11,94,80,66,64,110,119,104,104,78,74
O=C1NC(=O)/C(=C/c2ccc3c(c2)OC(F)(F)O3)S1,105,108,72,52,106,37,117,97,101,107,85,94,37,5,58,10,88,41,101,61
COc1ccc(S(=O)(=O)N(CCO)c2ccccc2CN(C)C/C=C/c2ccc(Cl)cc2)cc1,101,99,103,86,98,53,95,69,100,125,116,83,96,73,143,137,86,82,76,72
O=C1Nc2cc(Br)ccc2/C1=C1/Nc2ccccc2/C1=N\O,90,109,78,61,76,90,75,92,2,0,55,24,67,78,106,85,78,81,79,81
COc1cccc(-c2cc(=O)c3ccccc3o2)c1N,95,89,114,102,125,108,94,90,93,86,113,117,82,58,126,102,89,91,81,102
Oc1n[nH]c2nnc(-c3c(-c4ccccc4)nn4ccccc34)cc12,99,100,89,78,115,112,86,86,88,92,116,111,84,89,123,84,85,84,75,83
CCC(=O)Nc1ccc2ncnc(Nc3cccc(Br)c3)c2c1,108,96,89,81,74,74,90,99,94,59,90,108,80,86,104,94,92,85,93,71
CC(C)n1cnc2c(NCc3ccccc3)nc(NCCCO)nc21,89,101,95,83,115,115,110,99,88,80,96,75,107,75,134,87,93,96,89,52
O=Nc1c(-c2c(O)[nH]c3ccccc23)[nH]c2ccccc12,77,67,79,45,78,24,91,48,13,6,25,12,76,47,68,38,94,90,83,103
Nc1ccc2ncnc(NCCc3ccc(Oc4ccccc4)cc3)c2c1,108,109,86,75,89,90,98,78,93,109,88,75,100,93,93,136,90,89,90,85
CO[C@H]1C[C@@H]2CC[C@@H](C)[C@@](O)(O2)C(=O)C(=O)N2CCCC[C@H]2C(=O)O[C@H]([C@H](C)C[C@@H]2CC[C@@H](O)[C@H](OC)C2)CC(=O)[C@H](C)/C=C(\C)[C@@H](O)[C@@H](OC)C(=O)[C@H](C)C[C@H](C)/C=C/C=C/C=C/1C,101,128,86,85,57,62,95,116,95,112,94,116,105,141,110,142,97,93,75,66
CN(C)c1ccc(/C=C2\C(=O)Nc3ccccc32)cc1,121,115,65,84,113,65,113,120,97,76,98,85,77,93,92,112,106,91,88,76
